Test results taken from PubChem BioAssay (Tox21).
Values joined by “and” are separate entries in the source; they are usually repeats but may differ in a detail not shown here. Equal values may be shown once. Records with an inconclusive call do not appear. A structure can be active in one record and inactive in another. Active and inactive are the calls of the source. Unless noted, the call rests on the fitted dose curve; in most records, active means well fitted curve in the direction sought with a large enough effect in the repeat runs; inconclusive means weak or mixed curves; inactive means no such curve, though single readings can be large; an effect the other way counts as inactive or inconclusive.

Key:
[1] = qHTS assay to identify aromatase inhibitors - cell viability counter screen (AID 743084);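 further: cells stimulated with testosterone during compound exposure; nearly all actives have a fitted effect of over 55% in size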
[2] = target: Aryl hydrocarbon receptor (Homo sapiens) (UniProt P35869); test: qHTS assay to identify small molecule that activate the aryl hydrocarbon receptor (AhR) signaling pathway (AID 743085); further: nearly all actives have a fitted effect of over 15% in size; further: potency means the concentration at half of the fitted maximal effect;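 on activation: HG2L7.5c1 human HepG2 liver cells with stably integrated DRE-driven firefly reporter; series mostly up to about 70 µM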
Sequence of Aryl hydrocarbon receptor (Homo sapiens) (P35869 whole entry, looked up): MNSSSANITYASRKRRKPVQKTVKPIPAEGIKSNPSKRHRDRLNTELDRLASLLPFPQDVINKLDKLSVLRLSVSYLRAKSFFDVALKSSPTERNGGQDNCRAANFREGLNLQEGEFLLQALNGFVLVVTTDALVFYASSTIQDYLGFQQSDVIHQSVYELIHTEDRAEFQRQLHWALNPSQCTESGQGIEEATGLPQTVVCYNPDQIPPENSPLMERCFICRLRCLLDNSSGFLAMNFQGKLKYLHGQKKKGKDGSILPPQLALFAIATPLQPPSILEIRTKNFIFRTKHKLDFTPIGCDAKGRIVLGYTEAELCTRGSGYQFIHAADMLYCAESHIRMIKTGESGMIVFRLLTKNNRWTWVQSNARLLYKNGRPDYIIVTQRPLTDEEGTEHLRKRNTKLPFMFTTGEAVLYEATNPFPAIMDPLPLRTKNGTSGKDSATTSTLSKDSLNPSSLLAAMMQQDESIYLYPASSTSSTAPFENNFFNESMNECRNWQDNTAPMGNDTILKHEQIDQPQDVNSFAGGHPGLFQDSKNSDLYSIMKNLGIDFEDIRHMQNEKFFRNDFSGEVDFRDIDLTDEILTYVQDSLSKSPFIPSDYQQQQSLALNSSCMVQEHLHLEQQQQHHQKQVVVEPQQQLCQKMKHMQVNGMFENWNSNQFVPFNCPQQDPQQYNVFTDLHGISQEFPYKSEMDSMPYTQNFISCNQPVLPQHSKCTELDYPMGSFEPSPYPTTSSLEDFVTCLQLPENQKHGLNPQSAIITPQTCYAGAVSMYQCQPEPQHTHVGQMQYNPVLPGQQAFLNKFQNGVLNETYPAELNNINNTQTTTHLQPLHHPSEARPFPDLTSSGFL
Outline: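 Cell line HG2L7.5c1 (human hepatoma, 20× DRE-luc). Plated, 5 h 37C, compound/DMSO added, 24 h 37C. CellTiter-Fluor 30 min 37C → fluorescence; then ONE-Glo 30 min RT → luminescence.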

[3] = qHTS assay to identify small molecule that activate the aryl hydrocarbon receptor (AhR) signaling pathway - cell viability counter screen (AID 743086); further: nearly all actives have a fitted effect of over 45% in size; further: potency means the concentration at half of the fitted maximal effect
Outline: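 HepG2-AhR-luc (HG2L7.5c1) cells, 4000/well, treated 24 h at 37 C with compound; viability measured as CellTiter-Fluor fluorescence after 30 min in the same wells as the luciferase read.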

[4] = target: Peroxisome proliferator-activated receptor gamma (Homo sapiens) (UniProt P37231); test: qHTS assay to identify small molecule agonists of the peroxisome proliferator-activated receptor gamma (PPARg) signaling pathway (AID 743094; active means well fitted activation curve with a large enough effect in the signal ratio in the repeat runs, not every such curve was filed as active; the % refers to the signal ratio)
Sequence of Peroxisome proliferator-activated receptor gamma (Homo sapiens) (P37231 whole entry, looked up): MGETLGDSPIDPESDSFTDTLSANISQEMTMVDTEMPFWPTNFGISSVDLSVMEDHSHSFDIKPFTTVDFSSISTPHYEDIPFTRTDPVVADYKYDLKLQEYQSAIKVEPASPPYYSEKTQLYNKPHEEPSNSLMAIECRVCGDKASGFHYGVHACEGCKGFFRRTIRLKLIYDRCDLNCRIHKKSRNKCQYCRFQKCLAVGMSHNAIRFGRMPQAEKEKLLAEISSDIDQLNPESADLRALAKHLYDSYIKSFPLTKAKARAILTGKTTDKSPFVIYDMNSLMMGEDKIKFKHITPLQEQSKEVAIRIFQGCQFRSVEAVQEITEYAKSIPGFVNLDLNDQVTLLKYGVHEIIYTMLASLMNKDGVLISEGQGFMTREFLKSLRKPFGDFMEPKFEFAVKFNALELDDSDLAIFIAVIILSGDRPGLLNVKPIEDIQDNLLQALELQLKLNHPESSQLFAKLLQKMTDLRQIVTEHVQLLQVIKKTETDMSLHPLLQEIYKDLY
Outline: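 Compounds dissolved in DMSO were added to PPARg UAS-bla HEK293H cells for 17 h at 37C, and reporter expression was quantified by fluorescence intensity after 1 h with LiveBLAzer B/G FRET substrate.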

[5] = target: Nuclear receptor subfamily 1 group I member 2 (Rattus norvegicus) (UniProt Q9R1A7); test: Rat pregnane X receptor (rPXR) activation by small molecules, qHTS assay (AID 1346983); conditions: rPXR luciferase reporter cells, One-Glo luminescence, 24 h; max activation: stronger effect = higher value; further: nearly all actives have a fitted effect of over 20% in size; further: potency means the concentration at half of the fitted maximal effect
Sequence of Nuclear receptor subfamily 1 group I member 2 (Rattus norvegicus) (Q9R1A7 whole entry, looked up): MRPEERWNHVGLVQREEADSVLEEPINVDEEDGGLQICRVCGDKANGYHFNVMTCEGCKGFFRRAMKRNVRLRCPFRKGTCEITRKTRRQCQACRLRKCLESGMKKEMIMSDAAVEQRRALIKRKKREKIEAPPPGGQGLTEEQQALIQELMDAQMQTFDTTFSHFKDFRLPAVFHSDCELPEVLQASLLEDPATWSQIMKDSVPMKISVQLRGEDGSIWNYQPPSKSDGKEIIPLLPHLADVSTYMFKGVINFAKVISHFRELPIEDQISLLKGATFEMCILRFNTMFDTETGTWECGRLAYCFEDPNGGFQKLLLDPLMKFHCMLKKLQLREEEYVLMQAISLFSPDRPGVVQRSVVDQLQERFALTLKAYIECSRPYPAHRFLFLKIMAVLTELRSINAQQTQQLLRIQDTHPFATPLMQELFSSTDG
Outline: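 Cell-based rPXR activation assay: rPXR cells, 2,000 per well, rested 5hr at 37 C, then exposed to compounds in DMSO for 24 hr at 37 C. Luciferase activity read by One-Glo luminescence after 30 min at room temperature.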

[6] = target: Nuclear receptor subfamily 1 group I member 2 (Homo sapiens) (UniProt O75469); test: CYP3A4 induction through human pregnane X receptor (PXR) by small molecules, qHTS assay (AID 1346984); further: nearly all actives have a fitted effect of over 40% in size; further: potency means the concentration at half of the fitted maximal effect
Outline: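 Readings come from a luciferase reporter: DPX-2 cells, which are HepG2 cotransfected with PXR and a CYP3A4-promoter construct, were exposed to test compounds for 24 h at 37C before One-Glo detection.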

[7] = target: Nuclear receptor subfamily 1 group I member 2 (Homo sapiens) (UniProt O75469); test: Human pregnane X receptor (PXR) activation by small molecules, qHTS assay (AID 1346985); further: nearly all actives have a fitted effect of over 40% in size; further: potency means the concentration at half of the fitted maximal effect
Outline: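 DPX-2 cells (HepG2 co-transfected with a PXR response element and a CYP3A4-promoter luciferase construct) were seeded at 2,000 per well, rested 5 hr at 37C, then exposed to DMSO-dissolved compounds for 24 hr. Activation was read as luciferase luminescence.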

[8] = qHTS assay to identify small molecule phospholipidosis (PLD) inducers (AID 1259344; active means well fitted curve in the direction sought with a large enough effect; an effect the other way counts as inactive or inconclusive)
Outline: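 HepG2 cells, 900/well, treated with compound plus LipidTOX Red for 24 h at 37 C; amiodarone positive and DMSO negative controls. Fixed with paraformaldehyde/Hoechst, then high-content imaging scored LipidTOX pit count and integrated intensity per well and per cell.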
On the % scale 0 is the no-effect control and ±100 the full control effect.

Cc1ncc(COP(=O)(O)O)c(CN)c1O
inactive: Potency [1] | Potency [2] | Potency [3] | Potency [4] | max activation [5] 0.341% | Potency [6] | Potency [7]

COc1ccc2c(c1)OC(C)(C)C(c1ccccc1)C2c1ccc(OCCN2CCCC2)cc1 (configuration not stated)
active: Potency [7] 15.8 µM
inactive: Potency [1] | Potency [2] | max activation [5] -6.65% | Potency [6]

C=C1C(=C/C=C2\CCC[C@]3(C)[C@@H]([C@H](C)/C=C/[C@H](C)C(C)C)CC[C@@H]23)C[C@@H](O)C[C@@H]1O
inactive: Potency [3] | Potency [8]

CC1=C(C(=O)OCCN(Cc2ccccc2)c2ccccc2)C(c2cccc([N+](=O)[O-])c2)C(P2(=O)OCC(C)(C)CO2)=C(C)N1 (configuration not stated)
inactive: Potency [2] | PLD induction [8] -1.08% [at 7.66 µM]

COc1cc([C@@H]2c3cc4c(cc3C(O[C@@H]3O[C@@H]5CO[C@@H](C)O[C@H]5[C@H](O)[C@H]3O)C3COC(=O)[C@@H]32)OCO4)cc(OC)c1OP(=O)(O)O (some centres not stated)
inactive: Potency [1] | Potency [3] | Potency [4] | PLD induction [8] 0.0559% [at 1.53 µM]

CC(C)(C)NC[C@H](O)COc1ccccc1C1CCCC1
inactive: Potency [1] | Potency [2] | Potency [3] | Potency [4] | max activation [5] -2.28% | Potency [6] | Potency [7]

C=CCCCCCCCCC(=O)OC
inactive: Potency [1] | Potency [2] | Potency [3] | Potency [4] | max activation [5] -1.33% | Potency [6] | Potency [7]

O=P(O)(O)C(O)(Cc1cnc2ccccn12)P(=O)(O)O
inactive: Potency [1] | Potency [3] | Potency [4] | Potency [8]

[O]=[Bi][O][Bi]=[O]
inactive: Potency [1] | Potency [2] | Potency [3] | max activation [5] -2.85% | Potency [6] | Potency [7]

O=C(Nc1ccc(/C=C/c2ccc(NC(=O)c3cc(S(=O)(=O)O)c4cccnc4c3O)cc2S(=O)(=O)O)c(S(=O)(=O)O)c1)c1cc(S(=O)(=O)O)c2cccnc2c1O
inactive: Potency [2] | Potency [3] | Potency [4] | PLD induction [8] -0.0305% [at 7.66 µM]

C#C[C@]1(OC(C)=O)CC[C@H]2[C@@H]3CCC4=CC(=O)CC[C@@H]4[C@H]3CC[C@@]21C
inactive: Potency [3] | Potency [4] | PLD induction [8] 1.06% [at 7.66 µM]

Nc1ccc(S(=O)(=O)Nc2ncccn2)cc1
inactive: max activation [5] -1.29% | Potency [6] | Potency [7]

C[C@@H]1C[C@H]2C3C[C@H](F)C4=CC(=O)C=CC4(C)[C@@]3(F)[C@@H](O)CC2(C)[C@@]1(O)C(=O)COC(=O)C(C)(C)C (some centres not stated)
inactive: Potency [1] | Potency [3] | Potency [4] | Potency [8]

COc1cc(NCCCC(C)N)c2ncccc2c1 (configuration not stated)
inactive: Potency [3] | Potency [4] | Potency [8]

C=C1/C(=C\C=C2/CCC[C@]3(C)[C@@H]([C@H](C)OCCC(C)(C)O)CC[C@@H]23)C[C@@H](O)C[C@@H]1O
inactive: Potency [1] | Potency [4] | Potency [8]

CNC(=O)[C@H](Cc1c[nH]c2ccccc12)NC(=O)[C@@H](CC(=O)NO)CC(C)C
inactive: max activation [5] 15% | Potency [6] | Potency [7]
active: Potency [3] 0.596 µM

O=C1CSC2(CCN(CCCN3c4ccccc4Sc4ccc(Cl)cc43)CC2)N1
inactive: max activation [5] 2.22% | Potency [6]
active: Potency [2] 13.3 µM

C=C[C@]1(C)C[C@@H](OC(=O)CSCCN(CC)CC)[C@]2(C)[C@H](C)CC[C@]3(CCC(=O)[C@H]32)[C@@H](C)[C@@H]1O
active: Potency [7] 15.8 µM
inactive: Potency [2] | Potency [4] | Potency [6]

CC(/C=C/C=C(\C)C(=O)O[C@@H]1O[C@H](CO[C@@H]2O[C@H](CO)[C@@H](O)[C@H](O)[C@H]2O)[C@@H](O)[C@H](O)[C@H]1O)=C\C=C\C=C(C)\C=C\C=C(/C)C(=O)O[C@@H]1O[C@H](CO[C@@H]2O[C@H](CO)[C@@H](O)[C@H](O)[C@H]2O)[C@@H](O)[C@H](O)[C@H]1O
inactive: Potency [3] | max activation [5] -0.182% | Potency [6] | Potency [7]

CNC(=O)c1c(I)c(C(=O)NCC(=O)Nc2c(I)c(C(=O)O)c(I)c(C(=O)NCCO)c2I)c(I)c(N(C)C(C)=O)c1I
inactive: Potency [3] | Potency [6]

C[C@]12CCC(=O)C[C@@H]1CC[C@@H]1[C@@H]2CC[C@]2(C)C=CC[C@@H]12
inactive: Potency [1] | Potency [3] | Potency [4] | max activation [5] -0.035% | Potency [6] | Potency [7]

CN(C)CC/C=C1/c2ccccc2CSc2ccccc21
inactive: Potency [1] | Potency [2] | Potency [4] | max activation [5] -3.65% | Potency [6] | Potency [7]

CC(C)[C@@H](C)/C=C/[C@@H](C)[C@H]1CC[C@H]2/C(=C/C=C3\C[C@@H](O)CC[C@@H]3C)CCC[C@]12C
inactive: Potency [1] | Potency [3] | Potency [4] | max activation [5] -0.157% | Potency [6] | Potency [7]

Cc1c(Cl)cccc1Nc1ncccc1C(=O)O
inactive: Potency [1] | Potency [3] | Potency [4] | max activation [5] 0.0958% | Potency [6] | Potency [7]

CN1CCN(C(c2ccccc2)c2ccc(Cl)cc2)CC1 (configuration not stated)
inactive: Potency [2] | Potency [4] | max activation [5] -0.288% | Potency [6] | Potency [7]

CCCC(=O)Nc1c(I)cc(I)c(CC(CC)C(=O)O)c1I (configuration not stated)
inactive: Potency [4] | max activation [5] -4.56%
active: Potency [6] 22.4 µM

Cc1cccc(C)c1NC(=O)NC1=CCCN1C
inactive: Potency [1] | Potency [2] | Potency [3] | Potency [4] | Potency [6] | Potency [7]

CC(C)(C)CC(C)(C)c1cc(Cc2cc(C(C)(C)CC(C)(C)C)cc(-n3nc4ccccc4n3)c2O)c(O)c(-n2nc3ccccc3n2)c1
inactive: Potency [1] | Potency [2] | Potency [3] | Potency [4] | max activation [5] -3.34% | Potency [6] | Potency [7]

CN1[C@@H]2CC[C@H]1CC(OC(c1ccccc1)c1ccccc1)C2 (some centres not stated)
inactive and 14.1 µM (active): Potency [6]
inactive: Potency [1] | Potency [2] | Potency [3] | Potency [4] | Potency [7]

COc1cc([C@@H]2c3cc4c(cc3C(O[C@@H]3O[C@@H]5COC(c6cccs6)O[C@H]5[C@H](O)[C@H]3O)C3COC(=O)[C@@H]32)OCO4)cc(OC)c1O (some centres not stated)
active: Potency [5] 28.2 µM | Potency [7] 10 µM
inactive: Potency [2] | Potency [3]

CC(=O)c1ccc2c(c1)N(CCCN1CCN(CCO)CC1)c1ccccc1S2
inactive: max activation [5] -12.2% | Potency [7]

CN1CCC(CN2c3ccccc3Sc3ccccc32)C1 (configuration not stated)
active: Potency [6] 0.891 µM
inactive: Potency [1] | Potency [2] | max activation [5] -2.87%

CN(C)CCCN1c2ccccc2C(C)(C)c2ccccc21
inactive: Potency [1] | Potency [2] | max activation [5] -1.25%
active: Potency [6] 31.6 µM

CC(Oc1ccccc1)C(=O)N[C@@H]1C(=O)N2[C@@H]1SC(C)(C)[C@@H]2C(=O)O (some centres not stated)
inactive: Potency [1] | Potency [2] | Potency [3] | Potency [4] | max activation [5] -1.33% | Potency [6] | Potency [7]

CCCCCc1ccc(C)cc1O
inactive: Potency [1] | Potency [3] | Potency [4] | Potency [6] | Potency [7]

CC(C)N1CCN(c2ccc(OC[C@H]3CO[C@](Cn4cncn4)(c4ccc(Cl)cc4Cl)O3)cc2)CC1
inactive: Potency [1] | Potency [4] | max activation [5] -0.695% | Potency [6]
active: Potency [7] 5.62 µM

OCCN1CCN(CC/C=C2/c3ccccc3Sc3ccc(Cl)cc32)CC1
inactive: Potency [1] | Potency [2] | Potency [3] | Potency [4] | max activation [5] -1.76% | Potency [6] | Potency [7]

CCCCC(=O)OCC(=O)[C@]1(O)Cc2c(O)c3c(c(O)c2[C@@H](O[C@H]2C[C@H](NC(=O)C(F)(F)F)[C@H](O)[C@H](C)O2)C1)C(=O)c1c(OC)cccc1C3=O
inactive: Potency [2] | Potency [6] | Potency [7]

CN1CCCC(CN2c3ccccc3Sc3ccccc32)C1 (configuration not stated)
inactive: Potency [1] | Potency [2] | Potency [3] | Potency [4] | max activation [5] -5.65%
active: Potency [6] 25.1 µM

Cc1cc(C)c(NC(=O)C[C@H](CC(=O)O)c2cccc3ccccc23)c(C(=O)N2CCC3(CCCC3)CC2)c1
inactive: Potency [1] | Potency [2] | Potency [3] | Potency [4] | Potency [6]

CNC(C)CCC=C(C)C (configuration not stated)
inactive: Potency [1] | Potency [3] | Potency [4] | max activation [5] 2.06% | Potency [6] | Potency [7]

CCc1ccc2c(c1)N(CC(C)CN(C)C)c1ccccc1S2 (configuration not stated)
inactive: Potency [2] | max activation [5] 1.61%
active: Potency [6] 12.6 µM

CO[C@H]1C[C@@H]2CC[C@@H](C)[C@@](O)(O2)C(=O)C(=O)N2CCCC[C@H]2C(=O)O[C@H]([C@H](C)C[C@@H]2CC[C@@H](OC(=O)C(C)(CO)CO)[C@H](OC)C2)CC(=O)[C@H](C)/C=C(\C)[C@@H](O)[C@@H](OC)C(=O)[C@H](C)C[C@H](C)/C=C/C=C/C=C/1C
inactive: Potency [1] | Potency [2] | Potency [3] | Potency [4] | max activation [5] 0.976% | Potency [6] | Potency [7]

C[C@]12C=CC(=O)N[C@@H]1CC[C@@H]1[C@@H]2CC[C@]2(C)[C@@H](C(=O)Nc3cc(C(F)(F)F)ccc3C(F)(F)F)CC[C@@H]12
inactive: Potency [1] | Potency [2] | Potency [3] | Potency [4] | max activation [5] -1.05% | Potency [6] | Potency [7]
